This is an account of results in PMC9574860, “Chemical Toolkit for PARK7: Potent, Selective, and High-Throughput” (Journal of Medicinal Chemistry, 2022).

In all, about 7,900 compounds went through this assay and about 400 (5.1%) showed an effect of 50% or more. What follows is part of a selection rich in strong results, with near analogues and random picks from the rest.

Sequence of Parkinson's disease protein 7 (PARK7/DJ1) (Q99497 whole entry, looked up, the tested form may be a part): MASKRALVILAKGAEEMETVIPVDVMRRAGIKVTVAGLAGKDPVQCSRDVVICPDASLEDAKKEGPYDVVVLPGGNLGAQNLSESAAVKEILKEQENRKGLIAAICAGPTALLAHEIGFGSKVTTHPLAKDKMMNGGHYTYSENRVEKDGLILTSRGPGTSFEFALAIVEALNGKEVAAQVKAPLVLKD

This assay concerns the target Parkinson's disease protein 7 (PARK7/DJ1) (human, UniProt Q99497). The assay is described as follows: primary screen, percent inhibition; read as competition with a fluorescent probe by fluorescence polarization; higher = more effect of the substance. The following applies: 100 µM. The method in brief: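 Covalent fragments at 100 μM final were incubated 2 h with 0.2 μM PARK7, then 20 nM probe JYQ-107 added for a further 2 h. Fluorescence polarization read at 480/520 nm; relative FP loss versus reference controls gave remaining enzyme activity.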
Consider `CC1CC1C(=O)N1CCOC(CS(=O)(=O)F)C1` (stereo not drawn), for which the Inhibition % is 11.8%.
Take `COc1ccccc1-c1nnc(-c2ccc(S(=O)(=O)F)cc2)o1`: the Inhibition % is 9.83%.
For `N#Cc1ncn(CCOc2ccccc2Cl)n1`, the Inhibition % was 8.15%.
To `Cc1cc(B2OC(C)(C)C(C)(C)O2)sn1` belongs 0.986%; to `CN(CC1CC1)C(=O)CCl`, 50.3%; to `Cc1ccc(B2OC(C)(C)C(C)(C)O2)cc1[N+](=O)[O-]`, 3.85%.
For the molecule `O=C(CS)Nc1ccc(F)cc1`, the Inhibition % worked out at 5.25%.
To `N#CC=C1NC(=O)c2ccccc2S1` belongs 28.7%.
To `O=C(CCl)Nc1nc(-c2cccs2)cs1` belongs 11.6%; to `Cc1nc(C)c(C=C(C#N)C(=O)NC(C)C)o1`, 3.38%; to `COc1nc(C#N)sc1C`, 2.94%.
To `O=C1OCCC1N1C(=O)c2ccccc2S1(=O)=O` (stereo not drawn) belongs 6.02%; to `COc1ncc(S(=O)(=O)F)cn1`, 31.2%.
Consider `COc1ccc(N(CC(F)(F)F)C(=O)CCl)cc1`, for which the Inhibition % was 36.5%.
To `O=c1c2ccccc2nc(S)n1CCS` belongs 7.43%.
To `O=C(CCl)c1ccc(CC(=O)N2CCOCC2)s1` belongs 7.37%; to `O=C(CCl)Nc1cc(F)cc(F)c1`, 14.6%; to `C=CC(=O)NCc1cc2n(n1)CCC2`, 10.7%.
To `O=C(CCl)NC(=O)NCCc1cccs1` belongs 11.2%.
With `CC(=O)Nc1ccc(NC2SC(=O)NC2=O)cc1` (stereo not drawn), the Inhibition % came to 66.6%.
Regarding `O=C(CCl)C1CCOCC1`, the Inhibition % was 99%.
To `O=C1CCc2cc(C(=O)CCl)ccc2N1` belongs 52.8%; to `CC1CC(N2CC=C(c3ccc(F)cc3)CC2)C(=O)O1` (stereo not drawn), 5.18%; to `O=C(CCl)Nc1ccc(Br)cc1`, 70.1%.
To `CN(C(=O)CCl)c1nc2ccccc2s1` belongs 3.42%; to `COC(=O)c1ccccc1CS(=O)(=O)F`, 7.86%.
In the case of `O=C1CC(C(F)(F)F)N(C(=O)CCl)c2ccccc2N1` (stereo not drawn), the Inhibition % worked out at 53%.
To `C=CC(=O)N(C)CC1COc2ccccc2O1` (stereo not drawn) belongs 3.26%; to `Cc1ccc(S(=O)(=O)F)cc1C(=O)O`, 87.9%; to `O=C(OCc1ccccc1)N1CCCCC1CS(=O)(=O)F` (stereo not drawn), 16%.
To `CC(C)c1ccc(CCNC(=O)CCl)cc1` belongs 22%; to `Cc1cc(C)n(CC2CCCN2C2CC(C)OC2=O)n1` (stereo not drawn), -2.43%; to `CN(C)S(=O)(=O)c1ccc2c(c1)CCCN2C(=O)CCl`, 8.14%.
In the case of `O=C(CCl)Nc1ccccc1-c1ccccc1`, the Inhibition % is listed as 8.41%.
To `COCc1ccc(CNC(=O)CCl)cc1` belongs 6.87%.
To `Cl.O=C(CCl)Nc1ccc(CN2CCOCC2)cc1` belongs 40.1%; to `Cl.O=C(CCl)NCCc1cccc2cccnc12`, 30.3%; to `Cl.N[C@@H]1CC[C@H](CS(=O)(=O)F)C1` (racemic), 22.9%.
For `O=C(CN1CCSC1=O)NC1CCN2CCCCC12` (stereo not drawn), the Inhibition % was determined as 10.2%.
To `Cc1ccc(CNC(=O)CCl)s1` belongs 3.17%; to `Cn1c(SC2CCOC2=O)nc2ccccc21` (stereo not drawn), 12%; to `Cc1cc(S(=O)(=O)F)ccc1C(=O)O`, 85.1%.
To `O=S(=O)(F)Cc1ccccc1Cl` belongs 7.95%; to `CC1CCCN(C(=O)C=Cc2cnc3ccccc3n2)C1` (stereo not drawn), 9.42%.
With `COC(=O)Cc1csc(NC(=O)CCl)n1`, the Inhibition % is recorded as 20.2%.
As for `Cl.O=C(CCl)N1CCN(c2cnccn2)CC1`, the Inhibition % was 55.6%.
To `C=CC(=O)NCCC1CCCCO1` (stereo not drawn) belongs 2.29%; to `O=C(CCl)N1CCC(Cc2ccccc2)CC1`, 31.1%.
To `Cc1cc(NS(=O)(=O)c2ccc(S(=O)(=O)F)cc2)c[nH]c1=O` belongs 92.6%.
For `CC1(C)OB(c2cccc(CN3CCOCC3)c2)OC1(C)C.Cl`, the Inhibition % was 25.8%.
To `CC(=O)c1oc2ccccc2c1NC(=O)CCl` belongs 9.9%; to `O=C(CCl)N1c2ccccc2NC(=O)C12CCCC2`, 42.3%.
For `CCN1CCN(c2oc(C3CC3)nc2C#N)CC1`, the Inhibition % was determined as 1.62%.
Consider `N#CC1CC2(CC(=O)N2)C1` (stereo not drawn), for which the Inhibition % came out at 5.93%.
For `CCOC(=O)c1ccccc1NC(=O)CCl`, the Inhibition % stood at 7.46%.
With `Cc1ccccc1CC(=O)NNC(=O)CCl`, the Inhibition % worked out at 24%.
For `C=CC(=O)N1CCCC(c2ccc(F)c(F)c2)C1` (stereo not drawn), the Inhibition % came out at 9.29%.
For the molecule `O=C(Nc1ccc(Cl)cc1)N1CCCCC1C1OCCO1` (stereo not drawn), the Inhibition % was 5.3%.
To `O=C(NCCCS(=O)(=O)F)OCc1ccccc1` belongs 95.8%; to `CC(C)N1CCN(c2oc(-c3ccco3)nc2C#N)CC1`, 10%; to `C=CC(=O)NCc1cc2ccccc2s1`, 13.3%.
In the case of `Cl.NC1C=CS(=O)(=O)C1` (stereo not drawn), the Inhibition % was 9.63%.
As to `N#Cc1ccc(N2CCCC(N3CCCCCC3)C2)cn1` (stereo not drawn), the Inhibition % amounted to 5.26%.
